Assay results reported in PubChem BioAssay (NCATS).
“And” between values parts separate entries of the source, which are not always exact repeats. Identical values can stand only once. Inconclusive results are not listed. The source made the active and inactive calls. Unless noted, calls come from the whole dose curve; as a rule, active = well fitted curve in the direction sought with a large enough effect; inconclusive = small, poorly fitted or top-dose-only effect, or another doubt; inactive = no such curve, though single readings can be large; an effect the other way counts as inactive or inconclusive.

How the values were obtained:
[1] = Primary qHTS for inhibitors of nuclear receptor binding SET domain protein 2 (NSD2) in an isogenic RCH-ACV NSD2 p.E1099K mutant (9B) (AID 1645876); note: nearly all actives have a fitted effect of over 70% in size; note: potency is the fitted concentration of half-maximal effect
[2] = Primary qHTS for inhibitors of nuclear receptor binding SET domain protein 2 (NSD2) in an RCH-ACV wild type WT cells (2C) (AID 1645877); note: nearly all actives have a fitted effect of over 70% in size; note: potency is the fitted concentration of half-maximal effect
[3] = NCATS anti-infectives library activity on the primary C. elegans qHTS viability assay (AID 1745855; calls by dose curve; note: potency is the fitted concentration of half-maximal effect)
Summary of the method: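 Viability is taken from GFP fluorescence of PE254-GFP-FLuc C. elegans imaged by laser cytometry over 7 days. Ten L1 worms per well grow at 21 °C on TOP10 E. coli capsules with titrated compound; levamisole marks toxicity.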

[4] = target: Glutathione peroxidase 1 (Homo sapiens) (UniProt P07203); assay: Primary qHTS Assay for Inhibitors of Recombinant Selenoprotein Glutathione Peroxidase 1 (GPX1) (AID 1845191); note: nearly all actives have a fitted effect of over 65% in size; note: potency is the fitted concentration of half-maximal effect
Summary of the method: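 GR-coupled assay: compounds preincubated 30 min at room temperature with GPX1, then reaction started with CHP; final 10 nM GPX1, 1 mM GSH, 0.5 mM CHP, 0.5 mM NADPH, 100 nM GR, 0.01% BSA, pH 7.5 Tris buffer. NADPH fluorescence (340/450 nm) read at 0 and 15 min.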

[5] = target: Phospholipid hydroperoxide glutathione peroxidase GPX4 (Homo sapiens) (UniProt P36969); assay: Primary qHTS Assay for Inhibitors of Recombinant Selenoprotein Glutathione Peroxidase 4 (GPX4) (AID 1845192); note: nearly all actives have a fitted effect of over 65% in size; note: potency is the fitted concentration of half-maximal effect
Summary of the method: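 GR-coupled assay: recombinant GPX4 preincubated 30 min with compound at room temperature; final 200 nM GPX4, 1 mM GSH, 0.5 mM cumene hydroperoxide, 0.5 mM NADPH, 100 nM GR, 0.01% BSA, pH 7.5 Tris. NADPH fluorescence (340/450 nm) read at 0 and 15 min.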

[6] = qHTS drug screen for cell cycle checkpoint inhibitors in PARPi-resistant BRCA-mutant ovarian cancer cell lines. (AID 1963452; calls by dose curve); details: PEO1/OlaR viability, CellTiter-Glo luminescence, 96 h, stronger effect = lower value
Summary of the method: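 PEO1, PEO4 and PEO1/OlaR ovarian cancer cells, 600 per well, exposed 96 h at 37C to a dilution series. Viability read by CellTiter-Glo luminescence, normalized to DMSO and empty wells; activity summarized as Z-AUC.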

[7] = measured here: PEO1 parental Z-AUC

Glutathione peroxidase 1 (Homo sapiens), sequence (P07203 whole entry, looked up): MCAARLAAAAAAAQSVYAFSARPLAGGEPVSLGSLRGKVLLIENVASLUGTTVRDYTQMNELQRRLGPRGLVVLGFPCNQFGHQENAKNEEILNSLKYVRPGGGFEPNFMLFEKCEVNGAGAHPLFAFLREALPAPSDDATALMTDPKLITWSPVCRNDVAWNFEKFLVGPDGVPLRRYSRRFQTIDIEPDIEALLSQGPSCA
Phospholipid hydroperoxide glutathione peroxidase GPX4 (Homo sapiens), sequence (P36969 whole entry, looked up): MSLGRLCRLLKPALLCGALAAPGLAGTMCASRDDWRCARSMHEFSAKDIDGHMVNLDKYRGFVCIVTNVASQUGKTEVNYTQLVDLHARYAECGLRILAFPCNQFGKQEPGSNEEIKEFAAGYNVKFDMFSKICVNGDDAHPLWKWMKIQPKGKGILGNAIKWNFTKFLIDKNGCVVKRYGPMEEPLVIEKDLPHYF

Compound | Potency [1] | Potency [2] | Potency [3] | Potency [4] | Potency [5] | Z-AUC [6] | Z-AUC [6, 7] | Z-AUC ([6]; measured here: PEO4 Z-AUC)
Nc1ccc(F)cc1NC(=O)c1ccc(CNC(=O)/C=C/c2cccnc2)cc1 | 1.05 µM (active) | 1.18 µM (active) | inactive | inactive | inactive |  |  | 
CC(=O)NCCNc1cc(Cl)nn2c(-c3cccc(S(=O)(=O)N(C)C)c3)c(C)nc12 | 7.31 µM (active) | 4.61 µM (active) |  | inactive |  |  |  | 
Oc1cccc(Nc2ncnc3sc4c(c23)CCCC4)c1 | 9.2 µM (active) | 8.2 µM (active) |  | inactive |  |  |  | 
COc1ccc(-c2ccc3c(N4CCOC[C@@H]4C)nc(N4CCOC[C@@H]4C)nc3n2)cc1CO | 0.059 µM (active) | 0.0934 µM (active) |  | 18.3 µM (active) | 16.1 µM (active) |  |  | 
Nc1nc2cc(-c3ccc4ncc(C(=O)N5CCOCC5)n4c3)ccc2o1 | 8.33 µM (active) | 9.34 µM (active) |  | inactive | inactive |  |  | 
Cc1ccc([C@@H]2O[C@H](CO)[C@@H](O)[C@H](O)[C@H]2O)cc1Cc1ccc(-c2ccc(F)cc2)s1 | 23.5 µM (active) | 20.9 µM (active) |  | inactive | inactive | -0.931 (inactive) | -1.18 | -1.2
C=C1[C@H](OC(=O)/C=C(\C)CC)C[C@@H](C(C)C)[C@@H]2[C@H]([C@@H](C)OC(C)=O)C(=O)C[C@@H]12 | inactive | inactive |  | inactive | inactive | 1.28 (inactive) | 0.917 | 1.09
CC(=O)O/N=C1/C(c2c(O)[nH]c3cc(Br)ccc23)=Nc2ccccc21 | 1.84 µM (active) and 2.09 µM (active) | 2.06 µM (active) and 2.09 µM (active) | 20.5 µM (active) | inactive | inactive | -1.48 (inactive) | 0.461 | -0.699
C[C@@H](C(=O)Nc1ccc(Cl)cc1)C1CCC(c2ccnc3ccc(F)cc23)CC1 (stereo partly drawn) | 14.8 µM (active) | 13.2 µM (active) |  | inactive | inactive | -1.08 (inactive) | -1.14 | -0.907
CCC(=O)NC[C@H](Cc1ccc(OCCc2nc(-c3ccccc3)oc2C)cc1)N/C(C)=C\C(=O)c1ccc(C(F)(F)F)cc1 | inactive | inactive |  | inactive | inactive | 0.763 (inactive) | 0.398 | 0.423
O=C(NO)C1(CS(=O)(=O)c2ccc(Oc3ccc(Cl)cc3)cc2)CCOCC1 | 16.6 µM (active) | 16.6 µM (active) |  | inactive | inactive | 1.18 (inactive) | 0.196 | 0.465
c1ccc2c(-c3cnn4cc(-c5ccc(OCCN6CCOCC6)cc5)cnc34)ccnc2c1 | 3.62 µM (active) | 3.23 µM (active) |  | inactive | inactive | -1.41 (inactive) | -1.08 | -0.99
CC[C@@H]1[C@H](F)C(=O)N[C@@H]1COc1nccc2cc(C(N)=O)c(OC)cc12 | 14.8 µM (active) | 10.5 µM (active) |  | inactive | 18 µM (active) | -0.948 (inactive) | -0.251 | 0.0982
C[C@@H](OC[C@@]1(c2ccccc2)CC[C@]2(CCC(=O)N2)CN1)c1cc(C(F)(F)F)cc(C(F)(F)F)c1 | 9.34 µM (active) | 9.34 µM (active) |  | inactive | inactive | -0.524 (inactive) | -0.495 | -0.395
CCOC(=O)CCNc1cc(N2CCc3ccccc3CC2)nc(-c2ccccn2)n1 | 2.35 µM (active) | 2.63 µM (active) |  | inactive | inactive | 0.71 (inactive) | 0.271 | -0.212
C=CC(=O)N[C@H]1CN(c2nc(Nc3cn(C)nc3OC)c3ncn(C)c3n2)C[C@@H]1F | 14.8 µM (active) | 20.9 µM (active) |  | inactive | inactive |  |  | 
O=C(Nc1ncc(SCCN2CCCC2)s1)[C@]1(c2ccc(S(=O)(=O)C3CC3)cc2)C[C@H]1C1CCCCC1 | 10.5 µM (active) | 8.33 µM (active) |  | inactive | inactive | 0.2 (inactive) | -0.0651 | 0.2
C/C=C/C/C=C/CCC(=O)[C@H]1O[C@H]1C(N)=O | 11.8 µM (active) | 13.2 µM (active) |  | inactive | inactive | -0.297 (inactive) | -0.147 | -0.049
